This passage reports IC50 results from PubChem BioAssay AID602400 (Sanford-Burnham Center for Chemical Genomics, 2012).

A number with no mark means an inactive call. Activity calls are given as the source filed them. No rule for the calls is given here.

A short description of this experiment: off-target activity on Bfl-1 – biochemical, set 4, counter-screen for UBC13 polyubiquitination inhibitor project, SAR follow-up (AID 602400). The conditions noted are these: Bfl-1 counterscreen for UBC13 inhibitors.
With `CCC1CCCCN1CCCNC(=O)C1CCN(c2ncnc3c2nc2n3CCCCC2)CC1` (stereo not drawn), the IC50 was over 100 µM.

On to `O=C(NCC1CCN(Cc2cccc(Cl)c2)CC1)[C@@H]1CCCN(c2ncnc3c2nc2n3CCCC2)C1`, for which the IC50 was over 100 µM.

On to `O=C(C1CCN(c2ncnc3c2nc2n3CCCCC2)CC1)N1CCN(c2ccccc2)CC1`, for which the IC50 was over 100 µM.

For `O=C(NCC1CCN(Cc2cccc(Cl)c2)CC1)[C@@H]1CCCN(c2ncnc3c2nc2n3CCCCC2)C1`, the IC50 was over 100 µM.

For `Cc1ccc(NC(=O)C2CCCN(c3ncnc4c3nc3n4CCCCC3)C2)cc1Br` (stereo not drawn), the IC50 was over 100 µM.

As to `O=C(NCC1CCN(Cc2ccccc2Cl)CC1)C1CCCN(c2ncnc3c2nc2n3CCCC2)C1` (stereo not drawn), the IC50 was over 100 µM.

For `Cc1cccc(NC(=O)C2CCCN(c3ncnc4c3nc3n4CCCCC3)C2)c1` (stereo not drawn), the IC50 was over 100 µM.

As to `CN(CCNC(=O)C1CCN(c2ncnc3c2nc2n3CCCCC2)CC1)Cc1ccccc1`, the IC50 is over 100 µM.

For `O=C(NCC1CCN(Cc2ccc(Cl)cc2)CC1)C1CCCN(c2ncnc3c2nc2n3CCCCC2)C1` (stereo not drawn), the IC50 was over 100 µM.

Take `Cc1ccc(NC(=O)C2CCCN(c3ncnc4c3nc3n4CCCC3)C2)cc1C` (stereo not drawn): the IC50 is over 100 µM.

`O=C(NCc1ccc(Cl)c(Cl)c1)C1CCN(c2ncnc3c2nc2n3CCCCC2)CC1`: the IC50 was over 100 µM.

As to `O=C(c1ccco1)N1CCN(C(=O)C2CCN(c3ncnc4c3nc3n4CCCCC3)CC2)CC1`, the IC50 is over 100 µM.

Turning to `Cc1cc(C)cc(NC(=O)C2CCCN(c3ncnc4c3nc3n4CCCCC3)C2)c1` (stereo not drawn), the IC50 is over 100 µM.

As to `Cc1ccc(NC(=O)C2CCN(c3ncnc4c3nc3n4CCCC3)CC2)cc1C`, the half-maximal inhibitory concentration (IC50) was 20.8 µM (active).

As to `O=C(NCC1CCN(Cc2ccc(Cl)cc2)CC1)C1CCCN(c2ncnc3c2nc2n3CCCC2)C1` (stereo not drawn), the IC50 was 76.8 µM (active).

On to `O=C(NCC1CCN(Cc2cccc(Cl)c2)CC1)[C@H]1CCCN(c2ncnc3c2nc2n3CCCCC2)C1`, for which the IC50 is over 100 µM.

As for `Cc1ccc(NC(=O)C2CCN(c3ncnc4c3nc3n4CCCCC3)CC2)cc1Cl`, the IC50 is over 100 µM.

For the molecule `O=C(NCCCN1CCN(c2ccccc2)CC1)C1CCCN(c2ncnc3c2nc2n3CCCCC2)C1` (stereo not drawn), the IC50 is over 100 µM.

As for `Cc1ccc(NC(=O)C2CCN(c3ncnc4c3nc3n4CCCCC3)CC2)cc1Br`, the IC50 is over 100 µM.

`COc1cc(OC)c(NC(=O)C2CCN(c3ncnc4c3nc3n4CCCCC3)CC2)cc1Cl`: the IC50 was over 100 µM.

Consider `Cc1ccccc1CN1CCC(CNC(=O)C2CCCN(c3ncnc4c3nc3n4CCCCC3)C2)CC1` (stereo not drawn), for which the IC50 is over 100 µM.

For `Cc1ccc(NC(=O)C2CCCN(c3ncnc4c3nc3n4CCCC3)C2)cc1F` (stereo not drawn), the IC50 was over 100 µM.

Consider `O=C(NCc1ccc(Cl)c(Cl)c1)C1CCCN(c2ncnc3c2nc2n3CCCCC2)C1` (stereo not drawn), for which the IC50 was over 100 µM.

`CC1CCCC(C)N1CCCNC(=O)C1CCCN(c2ncnc3c2nc2n3CCCCC2)C1` (stereo not drawn): the IC50 is over 100 µM.

Regarding `Cc1cc(C)cc(NC(=O)C2CCN(c3ncnc4c3nc3n4CCCCC3)CC2)c1`, the IC50 is 72.9 µM (active).

For `COc1ccc(NC(=O)C2CCN(c3ncnc4c3nc3n4CCCCC3)CC2)cc1Cl`, the IC50 was over 100 µM.

Consider `O=C(NCC1CCN(Cc2ccccc2F)CC1)C1CCCN(c2ncnc3c2nc2n3CCCCC2)C1` (stereo not drawn), for which the IC50 is over 100 µM.

Consider `O=C(NCC1CCN(Cc2ccc(Cl)c(Cl)c2)CC1)C1CCCN(c2ncnc3c2nc2n3CCCCC2)C1` (stereo not drawn), for which the IC50 was over 100 µM.

Turning to `O=C(NCc1cccc(Cl)c1)C1CCN(c2ncnc3c2nc2n3CCCCC2)CC1`, the IC50 is over 100 µM.

As to `O=C(NCC1CCN(Cc2ccc(Cl)c(Cl)c2)CC1)C1CCCN(c2ncnc3c2nc2n3CCCC2)C1` (stereo not drawn), the IC50 was over 100 µM.

As to `Cc1cc(C)cc(NC(=O)C2CCCN(c3ncnc4c3nc3n4CCCC3)C2)c1` (stereo not drawn), the IC50 was over 100 µM.

Take `O=C(NCc1ccc(Cl)c(Cl)c1)C1CCCN(c2ncnc3c2nc2n3CCCC2)C1` (stereo not drawn): the IC50 was over 100 µM.

For `Cc1cccc(NC(=O)C2CCN(c3ncnc4c3nc3n4CCCC3)CC2)c1`, the IC50 was 23 µM (active).

For `O=C(C1CCN(c2ncnc3c2nc2n3CCCCC2)CC1)N1CCN(Cc2ccccc2)CC1`, the IC50 is over 100 µM.

Turning to `O=C(C1CCN(c2ncnc3c2nc2n3CCCCC2)CC1)N1CCN(c2ccccn2)CC1`, the IC50 was over 100 µM.

In the case of `O=C(Nc1ccc(F)c(Cl)c1)C1CCN(c2ncnc3c2nc2n3CCCCC2)CC1`, the IC50 was over 100 µM.

Consider `Cc1ccc(NC(=O)C2CCCN(c3ncnc4c3nc3n4CCCCC3)C2)cc1F` (stereo not drawn), for which the IC50 is over 100 µM.

With `Cc1ccc(NC(=O)C2CCN(c3ncnc4c3nc3n4CCCC3)CC2)cc1F`, the IC50 is over 100 µM.
